# Experimental data reported in PubChem BioAssay (NCATS).
# Where “and” joins values, the source holds several entries; their conditions need not be identical. Equal entries are not always repeated. Results filed as inconclusive are left out. Where a call stands in place of a potency, no number is given. Calls of active or inactive are those of the source. Unless noted, the call rests on the fitted dose curve; in most records, active means well fitted curve in the direction sought with a large enough effect; inconclusive means small, poorly fitted or top-dose-only effect, or another doubt; inactive means no such curve, though single readings can be large; an effect the other way counts as inactive or inconclusive.
# Columns and labels:
# [1] = target: Guanine nucleotide-binding protein G(i) subunit alpha-1 (Homo sapiens) (UniProt P63096); experiment: qHTS Assay for Inhibitors of RGS12 GoLoco Motif Activity (Green Fluorophore) (AID 879); settings: Galphai1/FITC-RGS12 GoLoco peptide, fluorescence polarization; series mostly up to 57.1 µM;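 further: negative values mean loss of peptide binding seen as reduced polarization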
# Guanine nucleotide-binding protein G(i) subunit alpha-1 (Homo sapiens), sequence (P63096 whole entry, looked up): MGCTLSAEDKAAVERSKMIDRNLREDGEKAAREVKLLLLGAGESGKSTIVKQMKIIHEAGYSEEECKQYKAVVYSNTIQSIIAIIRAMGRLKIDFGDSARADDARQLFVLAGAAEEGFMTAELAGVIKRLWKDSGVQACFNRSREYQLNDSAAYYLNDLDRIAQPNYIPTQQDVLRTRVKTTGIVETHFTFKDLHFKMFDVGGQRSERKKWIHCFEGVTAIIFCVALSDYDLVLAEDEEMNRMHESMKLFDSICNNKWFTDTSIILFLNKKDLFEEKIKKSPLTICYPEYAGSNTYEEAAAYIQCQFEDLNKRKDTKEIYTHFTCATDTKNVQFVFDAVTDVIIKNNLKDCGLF
# In short: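 Fluorescence polarization assay: 50 nM Gαi1 with 10 nM FITC-labeled RGS12 GoLoco peptide in 10 mM Tris pH 7.5, 150 mM NaCl, 0.1 mM GDP, 0.05% NP40, 10 min at room temperature with compound.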
# [2] = target: Cytochrome P450 2C9 (Homo sapiens) (UniProt P11712); experiment: qHTS Assay for Inhibitors and Substrates of Cytochrome P450 2C9 (AID 883); settings: recombinant CYP2C9, luciferin-H luminescence, 60 min; series mostly up to 57.1 µM; further: nearly all actives have a fitted effect of over 60% in size; further: potency means the concentration at half of the fitted maximal effect
# Cytochrome P450 2C9 (Homo sapiens), sequence (P11712 whole entry, looked up): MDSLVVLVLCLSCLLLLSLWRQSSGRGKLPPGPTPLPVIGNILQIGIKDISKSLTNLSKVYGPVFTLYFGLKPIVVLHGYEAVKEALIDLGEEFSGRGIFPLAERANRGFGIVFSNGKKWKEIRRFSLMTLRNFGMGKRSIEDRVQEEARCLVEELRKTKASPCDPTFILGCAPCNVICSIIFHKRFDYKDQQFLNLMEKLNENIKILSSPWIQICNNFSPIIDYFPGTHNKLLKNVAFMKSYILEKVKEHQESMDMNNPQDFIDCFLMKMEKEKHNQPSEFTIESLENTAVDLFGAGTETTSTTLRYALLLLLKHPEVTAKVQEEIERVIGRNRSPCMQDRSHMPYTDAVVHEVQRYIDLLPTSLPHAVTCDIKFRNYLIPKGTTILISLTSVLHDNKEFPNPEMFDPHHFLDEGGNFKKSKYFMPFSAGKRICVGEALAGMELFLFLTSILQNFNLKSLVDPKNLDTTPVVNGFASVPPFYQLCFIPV
# In short: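 Human CYP2C9 (10nM) with Luciferin-H at 100uM (its KM) in 25mM KPO4; compound preincubated 10 min at 37C, then NADPH regeneration for 60 min at 37C. Luciferin read by luminescence after detection reagent; normalized to 57uM sulphaphenazole as full inhibition.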
# [3] = target: Cytochrome P450 3A4 (Homo sapiens) (UniProt P08684); experiment: qHTS Assay for Inhibitors and Substrates of Cytochrome P450 3A4 (AID 884); settings: recombinant CYP3A4, Luciferin-PPXE luminescence; series mostly up to 57.1 µM; further: nearly all actives have a fitted effect of over 50% in size; further: potency means the concentration at half of the fitted maximal effect
# Cytochrome P450 3A4 (Homo sapiens), sequence (P08684 whole entry, looked up): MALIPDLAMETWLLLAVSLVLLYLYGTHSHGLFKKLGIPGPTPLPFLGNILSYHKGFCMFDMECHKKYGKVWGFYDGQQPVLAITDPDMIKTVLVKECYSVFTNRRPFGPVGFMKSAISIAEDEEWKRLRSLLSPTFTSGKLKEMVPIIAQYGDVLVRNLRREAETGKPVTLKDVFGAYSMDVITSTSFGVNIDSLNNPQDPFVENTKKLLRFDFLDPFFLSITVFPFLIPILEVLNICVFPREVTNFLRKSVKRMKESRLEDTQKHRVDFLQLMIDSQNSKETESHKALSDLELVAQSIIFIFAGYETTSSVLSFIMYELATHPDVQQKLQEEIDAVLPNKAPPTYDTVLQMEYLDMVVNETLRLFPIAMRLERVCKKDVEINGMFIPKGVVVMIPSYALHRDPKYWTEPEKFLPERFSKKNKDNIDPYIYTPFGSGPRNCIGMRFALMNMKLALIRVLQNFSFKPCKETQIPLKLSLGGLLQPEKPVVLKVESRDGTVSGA
# In short: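 20 nM human CYP3A4 with 25 uM Luciferin-PPXE (at KM) in 200 mM KPO4, preincubated 10 min with compound; NADPH regeneration started a 60 min RT reaction. Luciferin detected by luminescence, normalized to 57 uM ketoconazole as full inhibition.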
# [4] = target: Cytochrome P450 2D6 (Homo sapiens) (UniProt P10635); experiment: qHTS Assay for Inhibitors and Substrates of Cytochrome P450 2D6 (AID 891); settings: recombinant CYP2D6, luciferin-ME EGE luminescence; series mostly up to 57.1 µM; further: nearly all actives have a fitted effect of over 60% in size; further: potency means the concentration at half of the fitted maximal effect
# Cytochrome P450 2D6 (Homo sapiens), sequence (P10635 whole entry, looked up): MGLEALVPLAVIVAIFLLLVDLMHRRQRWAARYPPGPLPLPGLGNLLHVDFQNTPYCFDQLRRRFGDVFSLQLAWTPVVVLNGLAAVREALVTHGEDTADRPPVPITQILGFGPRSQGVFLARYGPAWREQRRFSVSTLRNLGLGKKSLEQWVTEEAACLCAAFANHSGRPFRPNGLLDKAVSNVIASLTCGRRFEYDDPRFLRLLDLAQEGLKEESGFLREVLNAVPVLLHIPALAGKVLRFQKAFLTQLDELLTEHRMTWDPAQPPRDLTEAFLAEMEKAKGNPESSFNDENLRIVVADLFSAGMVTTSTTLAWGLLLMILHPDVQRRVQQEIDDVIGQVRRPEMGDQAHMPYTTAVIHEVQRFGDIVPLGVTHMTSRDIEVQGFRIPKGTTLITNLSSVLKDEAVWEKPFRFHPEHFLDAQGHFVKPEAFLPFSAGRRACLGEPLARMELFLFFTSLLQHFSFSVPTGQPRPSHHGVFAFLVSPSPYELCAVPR
# In short: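 Human CYP2D6 (5 nM) with 30 uM Luciferin-ME EGE (at Km) in 100 mM KPO4, compound preincubated 10 min, then NADPH regeneration system for 60 min at room temperature. Luciferin read by luminescence; normalized to 1.43 uM quinidine.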
# [5] = qHTS Assay for Identification of Small Molecule Antagonists for NFkB Signaling Pathway (AID 895; active means well fitted inhibition curve with a large enough effect in the signal ratio, with a control signal flat, not every such curve was filed as active; the % refers to the signal ratio; further: potency means the concentration at half of the fitted maximal effect); settings: NFkB beta-lactamase reporter cells, FRET ratio 460/530, stimulated with 10 pM TNF alpha; series mostly up to 38.3 µM
# In short: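 ME-180 NFkB-bla cells (beta-lactamase under NFkB response element), plated overnight, treated with compound then 10 pM TNF alpha (about EC50) for 5 hrs at 37 C. LiveBLAzer FRET read at 460/530 nm emission, 405 nm excitation.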
# [6] = target: Cytochrome P450 2C19 (Homo sapiens) (UniProt P33261); experiment: qHTS Assay for Inhibitors and Substrates of Cytochrome P450 2C19 (AID 899); settings: recombinant CYP2C19, luciferin-H EGE luminescence; series mostly up to 57.1 µM; further: nearly all actives have a fitted effect of over 60% in size; further: potency means the concentration at half of the fitted maximal effect
# Cytochrome P450 2C19 (Homo sapiens), sequence (P33261 whole entry, looked up): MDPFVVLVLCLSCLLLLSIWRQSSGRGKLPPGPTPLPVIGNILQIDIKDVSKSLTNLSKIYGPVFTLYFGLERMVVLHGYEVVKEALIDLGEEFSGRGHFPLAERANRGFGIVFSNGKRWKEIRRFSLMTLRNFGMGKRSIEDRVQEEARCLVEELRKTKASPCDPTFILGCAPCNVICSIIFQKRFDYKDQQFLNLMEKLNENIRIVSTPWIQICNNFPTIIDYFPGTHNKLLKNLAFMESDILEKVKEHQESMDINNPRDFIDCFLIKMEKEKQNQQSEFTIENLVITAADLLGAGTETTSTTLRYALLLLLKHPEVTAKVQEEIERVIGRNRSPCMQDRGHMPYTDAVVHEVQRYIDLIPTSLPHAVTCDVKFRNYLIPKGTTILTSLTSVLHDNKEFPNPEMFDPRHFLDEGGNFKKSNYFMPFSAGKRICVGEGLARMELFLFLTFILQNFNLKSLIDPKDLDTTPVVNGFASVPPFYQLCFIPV
# In short: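 5 nM human CYP2C19 with 10uM Luciferin-H EGE (at KM) in 50mM KPO4, compound preincubated 10 min at 37C, then NADPH regeneration for 60 min at 37C. Luciferin read by luminescence after detection reagent; normalized to 57uM ketoconazole as full inhibition.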
# [7] = Cellular Toxicity (caspase-3) Hek293 (AID 664); settings: HEK293 caspase-3 activation, DMSO = 0%, 100 µM tamoxifen = 100%; series mostly up to 92.2 µM;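 further: cells exposed to compound for 16 h at 37 °C before readout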
# In short: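 HEK293 cells were exposed to compounds in complete medium for 16 hr at 37 °C, then caspase-3/7 activity was read by Caspase-Glo 3/7 luminescence after 20 min at room temperature. Data normalized to DMSO and 100 uM tamoxifen; AC50 from Hill fits.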
# [8] = Cellular Toxicity (caspase-3) N2a (AID 665); settings: N2a cells, luminescence, normalized: DMSO 0%, 10 µM staurosporine 100%; series mostly up to 92.2 µM;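 further: compound exposure lasted 16 h at 37 °C before readout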
# In short: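 Mouse N2a neuroblastoma cells (1500/well) were treated with compounds for 16 h at 37 °C, then caspase-3/7 activity was read by Caspase-Glo luminescence after 1 h at room temperature. Data were normalized to DMSO and 10 uM staurosporine; AC50 from Hill fits.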
# [9] = Cellular Toxicity (caspase-3) NIH 3T3 (AID 666); settings: NIH 3T3 caspase-3 activation, apoptosis/toxicity, 0% DMSO, 100% is 100 µM tamoxifen; series mostly up to 92.2 µM
# In short: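 Mouse NIH 3T3 fibroblasts (1000 cells/well) were treated with compound for 16 hr at 37°C in complete medium; caspase-3/7 activity was read by Caspase-Glo luminescence. Normalized to DMSO and 100 uM tamoxifen; AC50 from Hill fits.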
# [10] = Cellular Toxicity (caspase-3) Renal Proximal Tubule (AID 667); settings: renal proximal tubule cells, primary cells freshly taken from rat, solvent-only wells 0%, staurosporine 100%; series mostly up to 91.7 µM;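 further: cells exposed to compound for 16 hours at 37 °C before detection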
# In short: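 Caspase-Glo 3/7 read-out, rat primary kidney proximal tubule cells. Compound exposure 16 h, 37 °C; detection after 1 h at RT. Activity scaled to DMSO and 10 uM staurosporine.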
structure (smiles),measurement,setting,value
CC(C)(Sc1ccc(CCN(CCCCC2CCCCC2)C(=O)NC2CCCCC2)cc1)C(=O)O,outcome,[1],inactive
same,Potency,[2],31.6 µM (active)
same,Potency,[3],3.98 µM (active)
same,Potency,[4],inactive
same,Potency,[5],14.1 µM (active)
same,Potency,[6],inactive
Cc1[nH]c(=O)c(C#N)cc1-c1ccc2nccn2c1,outcome,[1],inactive
CCOC(=O)C1=C[C@@]2(CC)CCCN3CCc4c(n1c1ccccc41)[C@H]32,outcome,[1],inactive
same,Potency,[2],inactive
same,Potency,[4],39.8 µM (active) and 6.31 µM (active)
same,Potency,[6],inactive
O=c1[nH]cnc2[nH]ncc12,outcome,[7],inactive
same,outcome,[8],inactive
same,outcome,[9],inactive
same,outcome,[10],inactive
same,outcome,[1],inactive
same,Potency,[2],inactive
same,Potency,[3],inactive
same,Potency,[4],inactive
same,Potency,[6],inactive
Cn1cnc([N+](=O)[O-])c1Sc1ncnc2nc[nH]c12,outcome,[7],inactive
same,outcome,[8],inactive
same,outcome,[9],inactive
same,outcome,[10],inactive
same,outcome,[1],inactive
same,Potency,[5],inactive
NCCc1ccc(O)c(O)c1,outcome,[1],inactive
Cc1[nH]c(=O)c(C#N)cc1-c1ccncc1,outcome,[1],inactive
O=NN(CCCl)C(=O)NCCCl,outcome,[1],inactive
NC(=O)c1cnccn1,outcome,[7],inactive
same,outcome,[8],inactive
same,outcome,[9],inactive
same,outcome,[10],inactive
same,outcome,[1],inactive
same,Potency,[2],inactive
same,Potency,[3],inactive
same,Potency,[4],inactive
same,Potency,[6],inactive
CN1CCN(CCCN2c3ccccc3Sc3ccc(C(F)(F)F)cc32)CC1,outcome,[1],inactive
N[C@@H]1CONC1=O,outcome,[1],inactive
same,Potency,[2],inactive
CNC[C@H](O)c1cccc(O)c1,outcome,[1],inactive
C1COC(NC(C2CC2)C2CC2)=N1,outcome,[1],inactive
same,Potency,[2],inactive
same,Potency,[4],398 nM (active)
same,Potency,[6],inactive
Nc1nc2ccc(OC(F)(F)F)cc2s1,outcome,[1],inactive
Cc1cn[nH]c1,outcome,[1],inactive
CC(=O)Oc1ccccc1C(=O)O,outcome,[7],inactive
same,outcome,[8],inactive
same,outcome,[9],inactive
same,outcome,[10],inactive
same,outcome,[1],inactive
same,Potency,[2],inactive
same,Potency,[3],inactive
same,Potency,[4],inactive
same,Potency,[6],inactive
NC(N)=NC(=O)c1nc(Cl)c(N)nc1N,outcome,[7],inactive
same,outcome,[8],inactive
same,outcome,[9],inactive
same,outcome,[10],inactive
same,outcome,[1],inactive
same,Potency,[3],inactive
same,Potency,[5],inactive
NS(=O)(=O)c1cc2c(cc1Cl)NC=NS2(=O)=O,outcome,[7],inactive
same,outcome,[8],inactive
same,outcome,[9],inactive
same,outcome,[10],inactive
same,outcome,[1],inactive
CCCC(CCC)C(=O)O,outcome,[7],inactive
same,outcome,[8],inactive
same,outcome,[9],inactive
same,outcome,[10],inactive
same,outcome,[1],inactive
same,Potency,[3],inactive
NC[C@H](O)c1ccc(O)c(O)c1,outcome,[1],inactive
CC(C[N+](C)(C)C)OC(N)=O (stereo unspecified),Potency,[3],inactive
CCCCNc1cc(C(=O)O)cc(S(N)(=O)=O)c1Oc1ccccc1,outcome,[1],inactive
same,Potency,[5],inactive
O=C1CCc2cc(OCCCCc3nnnn3C3CCCCC3)ccc2N1,outcome,[1],inactive
same,Potency,[4],inactive
same,Potency,[6],inactive
CC(C)NCC(O)COc1ccc(COCCOC(C)C)cc1 (stereo unspecified),outcome,[1],inactive
same,Potency,[3],inactive
CCOC(=O)N1CCC(=C2c3ccc(Cl)cc3CCc3cccnc32)CC1,outcome,[1],inactive
same,Potency,[5],inactive
Cc1ccc(N(CC2=NCCN2)c2cccc(O)c2)cc1,outcome,[1],inactive
same,Potency,[4],3.16 µM (active) and 794 nM (active)
CCN(CC)CCCC(C)Nc1nc(C)cc(Nc2ccc3nc(C)cc(N)c3c2)n1 (stereo unspecified),Potency,[3],inactive
O=c1n(CCCN2CCN(c3cccc(Cl)c3)CC2)nc2ccccn12,outcome,[1],inactive
same,Potency,[3],inactive
Nc1ccc(S(=O)(=O)Nc2ccnn2-c2ccccc2)cc1,outcome,[1],inactive
same,Potency,[5],7.08 µM (active)
same,Potency,[6],inactive
COc1ccc2nc(S(=O)Cc3ncc(C)c(OC)c3C)[nH]c2c1 (stereo unspecified),Potency,[2],inactive
same,Potency,[4],inactive
CCN(c1ccccc1)c1cc(NC)[n+](C)c(C)n1,Potency,[4],3980 nM (active)
CCn1cc(C(=O)O)c(=O)c2cc(F)c(N3CCNC(C)C3)c(F)c21 (stereo unspecified),Potency,[3],inactive
C[C@]12CCC(=O)C=C1CC[C@@H]1[C@@H]2[C@@H](O)C[C@@]2(C)[C@H]1CC[C@]2(O)C(=O)CO,outcome,[1],inactive
same,Potency,[5],0.0141 µM (active)
Cc1oncc1C(=O)Nc1ccc(C(F)(F)F)cc1,outcome,[1],inactive
same,Potency,[4],inactive
same,Potency,[5],inactive
same,Potency,[6],inactive
Cc1cnc(NC(=O)C2=C(O)c3ccccc3S(=O)(=O)N2C)s1,outcome,[1],inactive
same,Potency,[5],inactive
Cc1ccc2c(c1)C(=O)[C@@]1(O)CCN(c3ccccc3)C1=N2,Potency,[6],7.94 µM (active)
NNCCc1ccccc1,outcome,[1],inactive
same,Potency,[4],6.31 µM (active) and 2.51 µM (active)
same,Potency,[6],794 nM (active) and 316 nM (active)
Clc1cccc(Cl)c1NC1=NCCN1,outcome,[1],inactive
same,Potency,[2],7.94 µM (active)
same,Potency,[6],5.01 µM (active)
N=c1nc(N2CCCCC2)cc(N)n1O,outcome,[1],inactive
same,Potency,[2],inactive
same,Potency,[4],inactive
same,Potency,[6],inactive
Nc1nc2c(ncn2COCCO)c(=O)[nH]1,outcome,[1],inactive
same,Potency,[3],inactive
OC(CN1CCC(Cc2ccc(F)cc2)CC1)c1ccc(Cl)cc1 (stereo unspecified),outcome,[1],inactive
same,Potency,[3],inactive
